# High-throughput results (PubChem BioAssay)
# hcDAF12 agonist – activates DAF-12 receptor from parasite H. contortus | HEK293 hcDAF-12 lit1-tk-luc reporter, luminescence; 0% DMSO, 100% Δ7-dafachronic acid | activation, % at 6.8 µM | 370,000 tested, 1.4% active | AID 652067;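 active = activation above the mean of all tested compounds plus 3 SD, cut at about 5.5% in these data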;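 note: 100% = response to 3 µM Δ7-dafachronic acid high control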
# DAX1 inh-1 – blocks DAX1 repression of SF-1 activated StAR promoter. HEK293T StAR-luciferase reporter, SF-1/DAX-1 repression relief. inhibition, % at 6.8 µM. 370,000 tested, 1.1% active. AID 652010;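 active = inhibition above the mean over all tested compounds plus 3 SD, cut at about 3.6% in these data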;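 note: 0% = DAX-1 cells with DMSO and 100% = cells lacking DAX-1 with DMSO; higher inhibition means more luminescence from relief of DAX-1 repression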
# hgDAF-12 ag – agonists of H. glycines DAF-12 nuclear receptor | 370,000 tested, 1.8% active | activation, % at 6.8 µM | HEK293 GAL4-hgDAF12 UAS-luciferase reporter, agonist luminescence; normalized to butyrate control | AID 687014;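 active = activation above a cutoff set at the mean of all screened compounds plus 3 SD, cut at about 10% in these data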;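 note: 0% = DMSO wells and 100% = sodium butyrate wells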
# SMARCA2 activ – activators of SMARCA2 function; activation, % at 9.1 µM; AID 652017; 370,000 tested, 1% active; MG213 cells, MMTV-luciferase reporter, dexamethasone, overnight; in the data active = activation above about 7.8%;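 note: 0% = vehicle wells and 100% = reference activator wells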
# DAX1 inh-2 – inhibitors of human orphan nuclear receptor DAX1 (NR0B1); P51843; HEK293 Gal4-DAX1 luciferase reporter, luminescence; inhibition, % at 6.75 µM; 340,000 tested, 0.99% active; AID 504766;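 active = inhibition above the mean over all tested compounds plus 3 SD, cut at about 4.2% in these data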;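 note: 0% = DAX1-transfected cells with DMSO and 100% = empty-vector control cells with DMSO; inhibition shows as a rise in luminescence from relieved DAX1 repression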
# Target sequence (P51843 207-470 limits assumed): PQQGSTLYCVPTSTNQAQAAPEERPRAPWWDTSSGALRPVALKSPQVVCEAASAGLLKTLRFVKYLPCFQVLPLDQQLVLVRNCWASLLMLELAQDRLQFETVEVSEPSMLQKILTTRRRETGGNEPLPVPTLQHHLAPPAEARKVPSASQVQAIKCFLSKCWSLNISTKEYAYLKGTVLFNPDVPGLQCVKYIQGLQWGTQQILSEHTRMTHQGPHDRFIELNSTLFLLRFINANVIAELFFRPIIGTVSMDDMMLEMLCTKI
# ssDAF-12 act – S. stercoralis DAF-12 activation, primary screen. HEK293 ssDAF-12/GRIP1 lit1-tk-luc reporter, luminescence; % of 3 µM dafachronic acid response. activation, % at 6.8 µM. 370,000 tested, 1% active;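 active = activation above the mean over all tested compounds plus 3 SD, cut at about 0.9% in these data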;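 note: 0% = DMSO-only wells and 100% = 3 µM delta7-dafachronic acid wells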
# Active calls of the source: *; · = no result shown. Compounds with a hit are over-represented: about 4.8% of the library has one in this group of screens.
SMILES,hcDAF12 agonist,DAX1 inh-1,hgDAF-12 ag,SMARCA2 activ,DAX1 inh-2,ssDAF-12 act
COCOCCn1cc(CN2CCS(=O)(=O)N(Cc3ccc(-c4ccc(C)cc4)cc3)C(C)C2=O)nn1 (centres undefined),-3,0,-4,-4,-1,-1
Cn1ncc(Cl)c1C(=O)Nc1ccc2c(c1)OCO2,6.3*,1,4,1,1,0
Cc1ccccc1N1CC(O)(c2cccs2)[N+]2=C1CCCC2 (centres undefined),0,-1,0,2,0,1.8*
O=C(CN1C(=O)COCC1=O)N1CCOCC1,-2,0,2,4,0,-2
[O-]/C(=C(\C(=S)Nc1cccc2ccccc12)[n+]1ccccc1)c1cccs1,3,-1,-1,-2,-1,0
CCCN1CCc2c(sc(NC(=S)NC(=O)c3ccccc3)c2C#N)C1,3,3,5,2,4.8*,-2
O=C(CSc1nnc(-c2ccc(Cl)cc2Cl)n1C1CCCCC1)NC1CCS(=O)(=O)C1 (centres undefined),-2,0,-2,3,2,-1
COc1cc2cc(Oc3ccc4ccc(=O)oc4c3)c(=O)oc2cc1OC(C)=O,-3,1,-2,2,9.8*,-2
Cc1csc(SCc2ccc(C(=O)O)cc2)n1,0,0,-1,1,-1,0
COCCC(=O)N1CCOCC1c1cc(C(=O)Nc2ccccc2)no1 (centres undefined),-1,1,0,3,·,-1
CCCc1cc(C(=O)Nc2cc(OC)ccc2OC)cs1,5,1,5,0,1,1.2*
COc1cccc(C2CCCCN(C)C2=O)c1 (centres undefined),-2,1,0,-3,4.6*,-2
CCOC(=O)CC(=O)CSc1nc2cc(C)ccc2cc1C,6.4*,0,-1,2,1,0
CCC(=O)Nc1ccc2c(c1)Cc1cc([N+](=O)[O-])ccc1-2,0,1,11*,2,1,-1
CN1CCN(c2ccccc2NC(=O)c2ccc(Br)o2)CC1,0,-1,2,3,0,-1
COC(=O)c1c(C)oc2c1cc(NS(=O)(=O)c1cccs1)c1ccccc12,0,-1,0,-1,-1,-1
CCOc1ccc(C(=O)NCc2cccs2)cc1,1,1,7,7.9*,1,0
Cc1ccc(S(=O)(=O)Nc2nc(-c3ccccc3)cs2)cc1,-1,0,0,-4,1,-1
CC(=O)N/C(=C\c1ccccc1)C(=O)OC(C)C(=O)NCc1ccccc1 (centres undefined),-1,-2,3,0,0,-1
CCn1ncc(C(=O)Nc2ccc(S(=O)(=O)N3CCCC3)cc2)c1C,-2,0,0,-3,2,-1
Cc1cccc(C)c1NC(=O)C(c1ccccc1)n1c(=O)c(-c2cc3ccccc3[nH]2)nc2ccccc21 (centres undefined),3,1,1,-3,·,0
O=C1ON=C(c2ccc(Cl)cc2)/C1=C/c1ccc(O)cc1,-1,0,4,0,·,-1
O=C(O)CSc1cc(NS(=O)(=O)c2cccc([N+](=O)[O-])c2)c2ccccc2c1O,4,-1,0,-10,0,1.0*
Cc1ccc(NC(=O)NCc2c(C)nn(C)c2C)cc1Cl,1,4.3*,13*,6,1,-1
Cc1ccc(C(NC(=O)c2ccccc2S(C)(=O)=O)c2ccccc2)cc1 (centres undefined),2,-1,-1,0,-1,-1
SMILES,hcDAF12 agonist,DAX1 inh-1,hgDAF-12 ag,SMARCA2 activ,DAX1 inh-2,ssDAF-12 act
Cc1ccnc(NC(=O)Cc2ccc([N+](=O)[O-])cc2)c1,3,0,5,-3,-1,-1
Brc1ccc(-c2csc(N3CCCCCC3)n2)cc1,-3,0,-1,1,2,-2
C[C@@H]1CN([C@H](C)CO)C(=O)CCCn2nncc2CO[C@H]1CN(C)C(=O)c1ccccc1,0,0,13*,-1,0,-1
COc1cccc(C(=O)Nc2ccc(Oc3cccc(C(F)(F)F)c3)nc2)c1,-4,-1,-3,-9,-2,-2
Cc1cccc(-c2cc(C(=O)Nc3c(C)n(C)n(-c4ccccc4)c3=O)c3ccccc3n2)c1,-1,-3,0,0,-1,-1
Cc1cc(C(=O)COC(=O)C23CC4CC(CC(O)(C4)C2)C3)c(C)n1C,5,3,11*,0,4.5*,1
O=C(NNS(=O)(=O)c1ccc(Br)cc1)C1CCCCC1,0,0,-3,-5,1,-1
O=C(O)C1CCCCC1C(=O)N1CCCC1 (centres undefined),0,1,2,-4,0,1.5*
COC(=O)c1[nH]c2c(c1C)C(=O)CC(c1ccccc1)C2 (centres undefined),0,0,-4,-1,1,0
C=CCn1cnc2c(nnn2Cc2ccc(F)cc2)c1=O,-2,0,0,-2,4.6*,-1
O=C(COC(=O)CCS(=O)(=O)c1ccc(Cl)cc1)Nc1ncc(Cl)cc1Cl,0,0,-1,-4,4.8*,0
CC(c1c[nH]c2ccccc12)c1c[nH]c2ccc(Br)cc12 (centres undefined),5.6*,-1,4,0,·,0
CCCCc1cc(=O)oc2cc(OCC(=O)Nc3ccccn3)ccc12,5,4.3*,8,3,2,0
CCCCN1C(=O)N(c2ccc(Cl)cc2)C(C)(O)CC1(C)C (centres undefined),0,0,0,-2,4.5*,-2
CCC(C)NC(=O)c1cc(-c2ccc(OC)cc2)on1 (centres undefined),3,2,11*,1,1,-1
COC(=O)C(O)(CC(=O)Nc1ccc(OC(F)(F)F)cc1)C(F)(F)F (centres undefined),-1,0,-1,4,0,-1
Nc1ccc2nc(-c3ccccc3)cnc2c1,5,1,7,7,3,0
O=C(Nc1ccc(OCc2ccccc2)cc1)c1cccs1,2,2,9,1,5.1*,-1
COC(=O)c1c(C)oc(C)c1S(=O)(=O)N1CCCC1,-1,0,-1,0,4.4*,-1
Cc1ccc(C(=O)N(CCN2CCCCC2)CC2CCCN(C3CCCC3)C2)s1 (centres undefined),3,4.4*,7,3,0,0
Cc1cc2c(NC(=O)Nc3ccccc3)cccc2nn1,-2,0,-1,-4,5.4*,-1
Cc1ccc2c(c1)Oc1ccc([N+](=O)[O-])cc1C(=O)N2,6.1*,0,2,-1,-1,0
CC(Sc1nncn1C)C(=O)Nc1ccc2ccccc2c1 (centres undefined),1,3,1,-1,4.6*,-1
COc1ccc(-c2ccnc3ncnn23)cc1,-1,0,-3,-1,0,-1
O=C(O)c1ccc(-n2c(-c3cc(C4CC4)[nH]n3)n[nH]c2=S)cc1,-1,1,-1,4,4.6*,-1
Cc1cc(C)c(C)c(S(=O)(=O)NCC(=O)N2CCCC2)c1C,-3,0,1,-3,1,0.9*
COc1ccc(-c2[nH]ncc2CN(C)CCCN2CCOCC2)cc1F,-1,0,0,3,5.9*,-1
COc1cc([N+](=O)[O-])ccc1NC(=O)Nc1ccc2c(c1)OCCO2,-3,0,1,-4,0,-2
